Results from the supplement of paper PMC7411054.
Counter-ions that a name gives are not always drawn.

How the values were obtained:
Test in all cases: phenotypically active (imaging signature differs from DMSO and reproducible) at any of 0.3-9 uM (binary (1 = active, 0 = inactive)); higher = active
Details in all cases: treatment time: 24 h
[1] = system: A549-ACTB-RAB5A
Method in brief: (§1)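 Phenotypic activity depended on meeting both a deviation and a reproducibility criterion. The fifteen gene-edited A549, HepG2 and WPMY1 reporter lines were treated at 0.3, 1, 3 or 9 µM for 24 h, four wells each, then imaged live with features normalised to solvent control wells. Deviation required ≥3 of 4 wells past the 95th percentile of control Euclidean distances, and reproducibility a median replicate Pearson correlation above the 95th percentile of non-replicates.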

[2] = system: A549-CANX-COX4
Method in brief: as §1

[3] = system: A549-GM130-SQSTM1
Method in brief: as §1

[4] = system: A549-TP53BP1-CLTA
Method in brief: as §1

[5] = system: A549-TUBA1B-RELA
Method in brief: as §1

[6] = system: HepG2-ACTB-RAB5A
Method in brief: as §1

[7] = system: HepG2-CANX-COX4
Method in brief: as §1

[8] = system: HepG2-GM130-SQSTM1
Method in brief: as §1

[9] = system: HepG2-TP53BP1-CLTA
Method in brief: as §1

[10] = system: HepG2-TUBA1B-RELA
Method in brief: as §1

[11] = system: WPMY1-ACTB-RAB5A
Method in brief: as §1

[12] = system: WPMY1-CANX-COX4
Method in brief: as §1

[13] = system: WPMY1-GM130-SQSTM1
Method in brief: as §1

[14] = system: WPMY1-TP53BP1-CLTA
Method in brief: as §1

[15] = system: WPMY1-TUBA1B-RELA
Method in brief: as §1

Measured: phenotypically active

Clc1ccc2c(c1)C(c1ccccc1)=NCc1nncn1-2 [estazolam]
inactive: [1] 0 | [2] 0 | [3] 0 | [4] 0 | [5] 0 | [6] 0 | [7] 0 | [8] 0 | [9] 0 | [10] 0 | [11] 0 | [12] 0 | [13] 0 | [14] 0 | [15] 0

COc1ccc2c(c1)[C@]13CCCC[C@@H]1[C@H](C2)N(C)CC3 [dextromethorphan]
inactive: [1] 0 | [2] 0 | [3] 0 | [4] 0 | [5] 0 | [6] 0 | [7] 0 | [8] 0 | [9] 0 | [10] 0 | [11] 0 | [12] 0 | [13] 0 | [14] 0 | [15] 0

COc1cc(C(=O)O[C@H]2C[C@H]3CC[C@@H](C2)N3C)ccc1O [Fillalbin]
inactive: [1] 0 | [2] 0 | [3] 0 | [4] 0 | [5] 0 | [6] 0 | [7] 0 | [8] 0 | [9] 0 | [10] 0 | [11] 0 | [12] 0 | [13] 0 | [14] 0 | [15] 0

CN1[C@@H]2C[C@@H](OC(=O)[C@H](CO)c3ccccc3)C[C@H]1[C@@H]1O[C@@H]12 [Scopolamine hydrobromide]
inactive: [1] 0 | [2] 0 | [3] 0 | [4] 0 | [5] 0 | [6] 0 | [7] 0 | [8] 0 | [9] 0 | [10] 0 | [11] 0 | [12] 0 | [13] 0 | [14] 0 | [15] 0

C[C@@H]1O[C@H](C[N+](C)(C)C)C[C@H]1O [(+)-Muscarine iodide]
inactive: [1] 0 | [2] 0 | [3] 0 | [4] 0 | [5] 0 | [6] 0 | [7] 0 | [8] 0 | [9] 0 | [10] 0 | [11] 0 | [12] 0 | [13] 0 | [14] 0 | [15] 0

CNC(C)(C)Cc1ccccc1 [mephentermine]
inactive: [1] 0 | [2] 0 | [3] 0 | [4] 0 | [5] 0 | [6] 0 | [7] 0 | [8] 0 | [9] 0 | [10] 0 | [11] 0 | [12] 0 | [13] 0 | [14] 0 | [15] 0

C[C@@H]1CN([C@H]2CC[C@](C#N)(c3ccc(F)cc3)CC2)CC[C@]1(C(=O)O)c1ccccc1 [levocabastine]
inactive: [1] 0 | [2] 0 | [3] 0 | [4] 0 | [5] 0 | [6] 0 | [7] 0 | [8] 0 | [9] 0 | [10] 0 | [11] 0 | [12] 0 | [13] 0 | [14] 0 | [15] 0

C/C=C1\CN2CC[C@]34c5cc(OC)ccc5N5C(=O)C(O)OC[C@@H]([C@H]53)[C@H]1C[C@H]24 (stereo not given in full) [10-Methoxy-o-demethyltsilanine]
inactive: [1] 0 | [2] 0 | [3] 0 | [4] 0 | [5] 0 | [6] 0 | [7] 0 | [8] 0 | [9] 0 | [10] 0 | [11] 0 | [12] 0 | [13] 0 | [14] 0 | [15] 0

CCOc1cc(C=O)ccc1O [Ethylvanilline]
inactive: [1] 0 | [2] 0 | [3] 0 | [4] 0 | [5] 0 | [6] 0 | [7] 0 | [8] 0 | [9] 0 | [10] 0 | [11] 0 | [12] 0 | [13] 0 | [14] 0 | [15] 0

COc1ccc(OC)c(C(O)C(C)N)c1 (stereo not given) [methoxamine]
inactive: [1] 0 | [2] 0 | [3] 0 | [4] 0 | [5] 0 | [6] 0 | [7] 0 | [8] 0 | [9] 0 | [10] 0 | [11] 0 | [12] 0 | [13] 0 | [14] 0 | [15] 0

CCC1(CC)C(=O)NC(=O)N(C)C1=O [metharbital]
inactive: [1] 0 | [2] 0 | [3] 0 | [4] 0 | [5] 0 | [6] 0 | [7] 0 | [8] 0 | [9] 0 | [10] 0 | [11] 0 | [12] 0 | [13] 0 | [14] 0 | [15] 0

CC[N+](CC)(CCCNC1=CC(=O)C(NCCC[N+](CC)(CC)Cc2ccccc2)=CC1=O)Cc1ccccc1 [Benzoquinonium dibromide]
inactive: [1] 0 | [2] 0 | [3] 0 | [4] 0 | [5] 0 | [6] 0 | [7] 0 | [8] 0 | [9] 0 | [10] 0 | [11] 0 | [12] 0 | [13] 0 | [14] 0 | [15] 0
